Source: PubChem BioAssay (several laboratories)
MazEF act – MazEF (E. coli) toxin RNase activation | FAM/BHQ RNA-DNA oligo cleavage fluorescence, 5 h | activation, % at 20 µM | AID 504720 | 350,000 tested, 0.32% active | P0AE70; in the data active means activation above about 50%
Target sequence (P0AE70 whole entry, looked up): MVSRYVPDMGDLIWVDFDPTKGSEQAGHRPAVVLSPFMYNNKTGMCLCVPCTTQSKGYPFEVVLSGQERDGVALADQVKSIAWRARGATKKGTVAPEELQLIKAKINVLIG
PrPC surface inh – inhibitors of human cell surface prion protein PrPC | P04156 | TR-FRET read-out | inhibition, % at 13.8 µM | 370,000 tested, 0.43% active | AID 720596; in the data active means inhibition above about 24%
PriA SSB inh – K. pneumoniae PriA-SSBct interaction inhibition; AlphaScreen SSBct-PriA binding, biotinylated peptide; inhibition, % at 33 µM; 430,000 tested, 0.6% active; AID 1272365; in the data active means inhibition mostly above about 37%, no sharp cut-off; inactive means mostly below about 20%
PrP UTR inh – inhibition of PrP 5' UTR reporter expression; inhibition, % (no concentration beside the values); cell-based PrP 5' UTR mRNA reporter, plate reader; 340,000 tested, 0.35% active; in the data active means inhibition above about 52%
PfHsp40 yeast – compounds rescuing yeast from Plasmodium falciparum HSP40 toxicity. 340,000 tested, 0.68% active. AID 504582. growth rescue, % at 12.5 µM. S. cerevisiae expressing PfHsp40, growth rescue, ATP luminescence; in the data active means growth rescue above about 28%, passing the limit was not always enough; inconclusive means no clear call, values can overlap the other calls;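 further: yeast W303a lacking pdr1 and pdr3 grown in galactose medium; growth measured after three days at 30 °C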
Large screens that a line does not name were inactive; ! = a repeat was not active. Only some compounds are listed: those with a hit (about 1.8% of all), similar ones and a draw of the others.

Nc1nonc1-n1nnc(C(=O)N/N=C/c2ccc3c(c2)OCO3)c1CSc1ccccc1	MazEF act 72.1 (no result: PriA SSB inh)
O=[N+]([O-])c1ccc(NC(c2ccco2)c2ccc3cccnc3c2O)cc1 (stereo not given)	none (no result: MazEF act, PrPC surface inh, PrP UTR inh, PfHsp40 yeast)
COc1ccc(O)c(C(=O)CC(=O)c2ccc(F)cc2)c1	PfHsp40 yeast 230
COc1ccc(O)c(C(=O)CC(=O)c2ccccc2C)c1	PfHsp40 yeast 314
O=C(CSc1nnc(C2COc3ccccc3O2)o1)Nc1ccc(F)cc1Cl (stereo not given)	none
O=Cc1cnc(-c2ccccn2)nc1	PriA SSB inh 106 (no result: MazEF act, PrPC surface inh, PrP UTR inh, PfHsp40 yeast)
CN1CCN(C(=O)c2cc(COc3ccc(F)cc3Cl)on2)CC1c1ccccc1 (stereo not given)	PfHsp40 yeast 139
COc1ccc(Nc2nc3cc(C)ccc3cc2C#N)c(OC)c1	MazEF act 62
O=C(NNC(=O)c1ccccc1[N+](=O)[O-])c1ccccn1	none
Oc1ccccc1-c1cc(-c2cccc(F)c2)n[nH]1	PfHsp40 yeast 193
Nc1ccccc1Nc1ccccc1	PriA SSB inh 64
Cc1[nH]c2ccc(C(=O)NC3CCCC3)cc2c1C	PfHsp40 yeast 28.8
O=C(CSC1=Nc2cccnc2Nc2ccccc21)Nc1ccc(F)cc1F	PriA SSB inh 41.0 (no result: MazEF act, PrPC surface inh, PrP UTR inh, PfHsp40 yeast)
Nc1nc(C2CCCN2S(=O)(=O)c2ccc(Cl)cc2)cs1 (stereo not given)	none
COc1ccc(CC(=O)Nc2nnc(-c3cc(C)nn3C)o2)cc1	none (no result: MazEF act, PrPC surface inh, PrP UTR inh, PfHsp40 yeast)
O=C(c1ccc2c(c1)OCO2)c1ccc[nH]1	none (no result: PriA SSB inh, PrP UTR inh, PfHsp40 yeast)
Cc1ccccc1-c1cc(-c2ccccc2O)on1	PfHsp40 yeast 32 (no result: PrP UTR inh)
Sc1oc(-c2ccccc2)cc1C=Nc1ccccc1	PriA SSB inh 41
CC(=O)N1c2c(cc(Br)cc2S(=O)(=O)N2CCN(c3ccccn3)CC2)CC1C (stereo not given)	PfHsp40 yeast 52.5
O=C(Nc1ccccc1F)NC1CCCCCCC1	none
O=C(c1ccco1)N(CCCn1ccnc1)c1nc2c(Cl)cccc2s1	none (no result: MazEF act, PrPC surface inh, PrP UTR inh, PfHsp40 yeast)
COc1ccc(N/C(C)=C/C(=S)Nc2ccccc2)cc1	PriA SSB inh 43
Nc1ccccc1-n1c(=S)[nH]c2ccc(Br)cc2c1=O	none (no result: MazEF act, PrPC surface inh, PrP UTR inh, PfHsp40 yeast)
COc1cc(C(=O)Oc2cc(N)n(S(=O)(=O)c3ccccc3)n2)cc(OC)c1OC	none
COc1ccc(CN2CCN(c3ccc(F)cc3)CC2)c(OC)c1OC	none
COc1ccc2c(c1)c[n+](C)c1c3cc(OC)c(OC)cc3ccc21	none (no result: MazEF act, PriA SSB inh, PrP UTR inh, PfHsp40 yeast)
O=C(CSc1nc(CCC2CCCC2)nc2ccccc12)NCc1ccc2c(c1)OCO2	none
COc1ccccc1N1CCN(C(=O)c2csc3nc(-c4ccc(F)cc4)cn23)CC1	PriA SSB inh 20 (no result: MazEF act, PrPC surface inh, PrP UTR inh, PfHsp40 yeast)
Cc1cccc(OCC(=O)NCc2ccccc2)c1	none
c1ccc(Nc2ccc(Nc3ccccc3)cc2)cc1	none
Cc1cccc(NC(=O)Nc2ccc(CN3CCN(c4ccccn4)CC3)cc2)c1	PriA SSB inh 41 (no result: MazEF act, PrPC surface inh, PrP UTR inh, PfHsp40 yeast)
CC(C)CC(=O)/C(=C\c1ccc(Cl)cc1Cl)n1cncn1	PfHsp40 yeast 125 (no result: PrPC surface inh)
Cc1sc2nc(SCC(=O)Nc3c(C)n(C)n(-c4ccccc4)c3=O)n(C)c(=O)c2c1C	none
c1ccc(-c2nnc(-c3ccccn3)nn2)nc1	PriA SSB inh 68
CC(=O)N1CCC(=NNS(=O)(=O)c2cccc([N+](=O)[O-])c2)CC1	MazEF act 53
COc1cccc(/C=N/NC(=O)c2cc(-c3cccn3C)n[nH]2)c1O	PfHsp40 yeast 160 (no result: PriA SSB inh)
O=C(NCc1ccc(OC(F)(F)F)cc1)C1CC(c2ccccc2C(F)(F)F)=NO1 (stereo not given)	PfHsp40 yeast 38
CCOC(=O)[C@@]12CCC3=C1N(CCC3)C(=O)[C@H](CC(=O)NCC1CCCCC1)C2	none (no result: MazEF act, PriA SSB inh, PrP UTR inh, PfHsp40 yeast)
Nc1nonc1-n1nnc(C(=O)NN=Cc2ccc(OCc3ccccc3)cc2)c1CNc1ccccc1	none (no result: MazEF act, PrPC surface inh, PrP UTR inh, PfHsp40 yeast)
Cc1[nH]c2ccc(C(=O)NC3CCC(C)CC3)cc2c1C (stereo not given)	none
COc1ccc(Br)cc1C(=O)Nc1cc(C)cc(C)c1	none
CCOC(=O)C=c1sc(=Cc2ccc3cc(OC)ccc3c2)c(=O)n1CC(=O)NCC1CCCO1 (stereo not given)	none (no result: MazEF act, PrPC surface inh, PrP UTR inh, PfHsp40 yeast)
O=C(c1csc(Nc2ccccc2)n1)N1CCN(c2ccccc2)CC1	PriA SSB inh 21 (no result: MazEF act, PrPC surface inh, PrP UTR inh, PfHsp40 yeast)
Cc1ccn(-c2ccc(Nc3ccc(NC(=O)c4c(F)cccc4Cl)cc3)nn2)n1	PriA SSB inh 39 (no result: MazEF act, PrPC surface inh, PrP UTR inh, PfHsp40 yeast)
CCS(=O)(=O)c1nc2ccccc2n1CC(=O)N1CCCCC1	none
